PubChem BioAssay AID1259415 (National Center for Advancing Translational Sciences (NCATS), 2018)
In all, about 410,000 compounds went through this assay and about 18,000 (4.4%) were called active. Inconclusive results (about 7%) are left out. This excerpt belongs to a sample that is enriched for actives. Values without a mark were called inactive. Cut-off read from the data, not from the text of the source: active = activity change below about -60%; inconclusive = no clear call, values can overlap the other calls; inactive = above about -39%.

Experiment: qHTS Assay for inhibitors of the human cytomegalovirus (HCMV)
Conditions: HFF cells, HCMV-luciferase reporter, 72 h; at 57.5 µM; active compounds read low
How it was run: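 Compounds were evaluated in HFFs infected with an HCMV luciferase reporter virus (MOI 1 PFU/cell). Luciferase in lysates collected 72 h post infection served as the replication measure.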
% is set by controls: 0 for no effect and ±100 for the full control effect.

Row | SMILES | activity change, negative = inhibition
1 | Cc1ccc(NC(=O)N2c3ccccc3SC2c2ccco2)c(C)c1 (stereo not given) | -32.4%
2 | COc1cccc(NC(=O)c2csnn2)c1 | 24.9%
3 | CCCc1cc(=O)n2[nH]c(NCc3ccc(CC)cc3)nc2n1 | -6.39%
4 | COC(=O)C(C)C1Sc2ccccc2NC1=O (stereo not given) | -14.8%
5 | O=C1/C(=C/c2cccs2)SC(=S)N1C1CCS(=O)(=O)C1 (stereo not given) | -80.8% (active)
6 | COc1ccc(N2CCN(C(=O)[C@@H](NC(=O)c3cc(OC)cc(OC)c3)C(C)C)CC2)cc1 | -2.95%
7 | CCc1ccc(-n2nnc(-c3nc(-c4ccccc4)no3)c2C)cc1 | 168%
8 | COc1cc(C(=O)N(C)Cc2cccc(OC)c2OC)ccc1OCC(=O)Nc1cccc(C(F)(F)F)c1 | -86.1% (active)
9 | COc1ccc2oc(-c3ccc(C)c(NC(=O)c4sc5ccccc5c4Cl)c3)nc2c1 | 47.4%
10 | Cc1ccc(-n2c(SCC(=O)Nc3cccc(F)c3)nc3c(oc4ccccc43)c2=O)cc1C | -8.05%
11 | COc1ccc(C(F)(F)F)cc1N/C=C\c1nnnn1-c1ccc(C)cc1 | 34.7%
12 | CC(=O)Nc1ccc(CC#N)cc1 | 26.2%
13 | CCc1cc(-c2nnn(CCC3COCCO3)c2CC)ccc1-c1cn(Cc2ccc3ccccc3c2)nn1 (stereo not given) | -80.6% (active)
14 | CCOc1ccc(Br)cc1S(=O)(=O)Nc1cccc(S(=O)(=O)N(CC)CC)c1 | 14.1%
15 | Cc1nc(SCC(=O)NC2CCCC2)[nH]c(=O)c1C | -10.8%
16 | Cc1ccc(NC(=O)c2cc3cc(C)ccc3n2C)cc1 | 22.1%
17 | COC(=O)c1c(C)oc2ccc(N(C(=O)Oc3ccccc3)S(=O)(=O)c3ccccc3)cc12 | -63.7% (active)
18 | Cc1ccc(NC(=O)COC(=O)C2CC2)cc1S(=O)(=O)N1CCOCC1 | -3.87%
19 | CN(Cc1ccccc1)C(=O)c1cc2c(=O)n(C)c3ccccc3c2s1 | 2.36%
20 | CCOC(=O)c1c(C)[nH]c(CCC(=O)NCCCN2CCN(c3cccc(Cl)c3)CC2)c1C | -37.8%
21 | O=C(CCc1c[nH]c2ccccc12)NCCOc1ccccc1 | -2.62%
22 | COc1ccc(C(=O)OCC(=O)NCC2CCCO2)cc1[N+](=O)[O-] (stereo not given) | 15.2%
23 | CC(C)NC(=O)N1CC(=O)N2[C@H](CO)[C@@H](c3ccc(Br)cc3)[C@H]2C1 | 1.46%
24 | O=S(=O)(c1ccc2nc(NCc3ccccc3Cl)ccc2c1)N1CCCCC1 | -22.2%
25 | COc1ccccc1CNC(=O)CCn1c(=O)c2ccccc2n(CC(=O)Nc2cccc(Cl)c2)c1=O | -39.6%
